Assay results as given in PubChem BioAssay (NCATS).
Records with an inconclusive call do not appear. A call without a number means that no potency is given here. Active and inactive are the calls of the source. The call rests on the fitted dose curve; in most records, active means well fitted cell-killing curve with a large enough effect; inconclusive means small, poorly fitted or top-dose-only effect; inactive means flat fitted curve, though single readings scatter.

Test: Cell Viability - LYMP2-024 (AID 988);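 further: cells exposed to compound for 24 hr at 37 °C; nearly all actives have a fitted effect of over 60% in size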
Details: LYMP2-024 lymphoblastoid cell viability; series mostly up to 92.2 µM
Procedure, shortened: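 Acute toxicity is measured as concentration-dependent loss of intracellular ATP in a human lymphoblastoid line treated 24 hours at 37 C. Luciferase luminescence quantifies ATP; AC50 values come from standard Hill-equation modelling.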

Compound	Potency
CC(C#N)CCC#N (centres undefined)	inactive
Nc1cc(Cl)ccc1Cl	inactive
Nc1cccc(Cl)c1	inactive
ClCc1ccccc1	inactive
CCC/C=N/O	inactive
O=S(=O)(Cl)c1ccccc1	inactive
C=CCOCC1CO1 (centres undefined)	inactive
c1ccoc1	inactive
Clc1ccccc1	inactive
ClC(Cl)(Cl)C(Cl)(Cl)Cl	inactive
CCOC(=O)C1OC1(C)c1ccccc1 (centres undefined)	inactive
C/C=C/CC#N	inactive
C=CCCl	inactive
Oc1c(Cl)cccc1Cl	inactive
Brc1cccc(-c2ccccc2)c1	inactive
C=CCO	inactive
OCCCCO	inactive

Compound	Potency
Nn1cnnc1	inactive
BrCCc1ccccc1	inactive
Cc1ccccc1[N+](=O)[O-]	inactive
CCCCOC(=O)c1ccccc1N	inactive
Clc1cc(Cl)c(Cl)c(Cl)c1	inactive
Cc1ccc(N)c(C)c1	inactive
C1CC2OC2CC1C1CO1 (centres undefined)	inactive
CN(C)C(=O)Cl	inactive
CC(=O)NNc1ccccc1	inactive
Cc1ccc(N=C=O)cc1N=C=O	inactive
C=CC(=O)OC	inactive
OCC(Cl)CCl (centres undefined)	inactive
CC(C)CON=O	inactive
CC[N+](=O)[O-]	inactive
C[N+](=O)[O-]	inactive
CC(C)OC(=O)Cc1ccccc1	inactive
ClCC(Br)CBr (centres undefined)	inactive

Test: Cell Viability - LYMP2-026 (AID 989);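 further: cells exposed to compound for 24 h at 37 °C; nearly all actives have a fitted effect of over 50% in size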
Details: LYMP2-026 lymphoblastoid cell viability, qHTS; series mostly up to 92.2 µM
Procedure, shortened: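 Concentration-dependent loss of intracellular ATP in human lymphoblastoid cells after 24 hr at 37 C, quantified by luciferase luminescence. AC50 derived from standard Hill equation.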

Compound	Potency
CC(C#N)CCC#N (centres undefined)	inactive
Nc1cc(Cl)ccc1Cl	inactive
Nc1cccc(Cl)c1	inactive
ClCc1ccccc1	inactive
CCC/C=N/O	inactive
COc1c(C(C)(C)C)cc([N+](=O)[O-])c(C)c1[N+](=O)[O-]	inactive
O=S(=O)(Cl)c1ccccc1	inactive
C=CCOCC1CO1 (centres undefined)	inactive
c1ccoc1	inactive
Clc1ccccc1	inactive
ClC(Cl)(Cl)C(Cl)(Cl)Cl	inactive
CCOC(=O)C1OC1(C)c1ccccc1 (centres undefined)	inactive
C/C=C/CC#N	inactive
ClC(Cl)C(Cl)Cl	inactive
C=CCCl	inactive
Oc1c(Cl)cccc1Cl	inactive
Brc1cccc(-c2ccccc2)c1	inactive

Compound	Potency
C=CCO	inactive
Nn1cnnc1	inactive
BrCCc1ccccc1	inactive
CCCCOC(=O)c1ccccc1N	inactive
Cc1ccc(N)c(C)c1	inactive
C1CC2OC2CC1C1CO1 (centres undefined)	inactive
CN(C)C(=O)Cl	inactive
Cc1ccc(N=C=O)cc1N=C=O	inactive
O=C(Cl)OCc1ccccc1	inactive
C=CC(=O)OC	inactive
CCN(CC)N=O	inactive
OCC(Cl)CCl (centres undefined)	inactive
CC(C)CON=O	inactive
CC[N+](=O)[O-]	inactive
CC(C)(Cl)[N+](=O)[O-]	inactive
C[N+](=O)[O-]	inactive
CC(C)OC(=O)Cc1ccccc1	inactive

Test: Cell Viability - LYMP1-002 - Assay at 24 hr (AID 993)
Details: LYMP1-002 lymphoblastoid cells viability; series mostly up to 92.2 µM
Procedure, shortened: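 qHTS, LYMP1-002 lymphoblastoid, 24 h cpd, 37 C, CellTiter-Glo ATP luminescence; AC50 via Hill eq.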

Compound	Potency
CC(C#N)CCC#N (centres undefined)	inactive
Nc1cc(Cl)ccc1Cl	inactive
Nc1cccc(Cl)c1	inactive
ClCc1ccccc1	inactive
CCC/C=N/O	inactive
COc1c(C(C)(C)C)cc([N+](=O)[O-])c(C)c1[N+](=O)[O-]	inactive
O=S(=O)(Cl)c1ccccc1	inactive
C=CCOCC1CO1 (centres undefined)	inactive
c1ccoc1	inactive
Clc1ccccc1	inactive
C/C=C/CC#N	inactive
ClC(Cl)C(Cl)Cl	inactive
C=CCCl	inactive
Oc1c(Cl)cccc1Cl	inactive
Brc1cccc(-c2ccccc2)c1	inactive
C=CCO	inactive
OCCCCO	inactive

Compound	Potency
Nn1cnnc1	inactive
BrCCc1ccccc1	inactive
Cc1ccccc1[N+](=O)[O-]	inactive
CCCCOC(=O)c1ccccc1N	inactive
C1CC2OC2CC1C1CO1 (centres undefined)	inactive
CN(C)C(=O)Cl	inactive
CC(=O)NNc1ccccc1	inactive
O=C(Cl)OCc1ccccc1	inactive
CCN(CC)N=O	inactive
OCC(Cl)CCl (centres undefined)	inactive
CC(C)CON=O	inactive
CC[N+](=O)[O-]	inactive
CC(C)(Cl)[N+](=O)[O-]	inactive
C[N+](=O)[O-]	inactive
CC(C)OC(=O)Cc1ccccc1	inactive
ClCC(Br)CBr (centres undefined)	inactive

Test: Cell Viability - LYMP1-002 - Assay at 40 hr (AID 994); further: nearly all actives have a fitted effect of over 60% in size
Details: LYMP1-002 lymphoblastoid cell viability; series mostly up to 92.2 µM
Procedure, shortened: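 Viability in the human lymphoblastoid line was measured as intracellular ATP via CellTiter-Glo after 40 hr compound exposure. Tetraoctylammonium bromide served as positive control.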

Compound	Potency
CC(C#N)CCC#N (centres undefined)	inactive
Nc1cc(Cl)ccc1Cl	inactive
COc1c(C(C)(C)C)cc([N+](=O)[O-])c(C)c1[N+](=O)[O-]	inactive
O=S(=O)(Cl)c1ccccc1	inactive
C=CCOCC1CO1 (centres undefined)	inactive
c1ccoc1	inactive
Clc1ccccc1	inactive
ClC(Cl)(Cl)C(Cl)(Cl)Cl	inactive
CCOC(=O)C1OC1(C)c1ccccc1 (centres undefined)	inactive
C/C=C/CC#N	inactive
ClC(Cl)C(Cl)Cl	inactive
C=CCCl	inactive
Oc1c(Cl)cccc1Cl	inactive
Brc1cccc(-c2ccccc2)c1	inactive
C=CCO	inactive
OCCCCO	inactive
Nn1cnnc1	inactive

Compound	Potency
BrCCc1ccccc1	inactive
Cc1ccccc1[N+](=O)[O-]	inactive
CCCCOC(=O)c1ccccc1N	inactive
Clc1cc(Cl)c(Cl)c(Cl)c1	inactive
Cc1ccc(N)c(C)c1	inactive
C1CC2OC2CC1C1CO1 (centres undefined)	inactive
CN(C)C(=O)Cl	inactive
CC(=O)NNc1ccccc1	inactive
Cc1ccc(N=C=O)cc1N=C=O	inactive
O=C(Cl)OCc1ccccc1	inactive
OCC(Cl)CCl (centres undefined)	inactive
CC(C)CON=O	inactive
CC[N+](=O)[O-]	inactive
CC(C)(Cl)[N+](=O)[O-]	inactive
CC(C)OC(=O)Cc1ccccc1	inactive
ClCC(Br)CBr (centres undefined)	inactive
